ChEMBL document CHEMBL3433997, “St. Jude Leishmania screening dataset” (2016)

What follows are compounds tested against Hexose transporter 1 (Plasmodium falciparum) (UniProt O97467) (assay: ST_JUDE_LEISH: Cytotoxicity at 2uM final concentration against transgenic Leishmania Mexicana promastigotes LmPfHT that are glucose transport deficient and complemented with the Plasmodium falciparum hexose transporter. Activity is measured by DNA content using SYBR green in vitro).
Assay type: functional

Which inhibition does the source give for O=C(Nc1cccc(CN2CCCN(Cc3cccc(Cl)c3)CC2)c1)c1ccc(Br)cc1 here?
Its inhibition is 7.39%.

For COc1cc2nc(N3CCC(CNC(=O)c4ccc(-c5ccc(Cl)cc5)cc4)CC3)nc(N)c2cc1OC, which inhibition is on record?
Its inhibition is 8.03%.

Which inhibition does the source give for O=C(NCc1cccc(C(F)(F)F)c1)c1ccc(-c2nc3cc(F)c(F)cc3[nH]2)cc1 here?
Its inhibition is -2.13%.

Which inhibition does the source give for CCOC(=O)N1CCN(CCCCNc2c3ccc(Cl)cc3nc3ccc(OC)cc23)CC1 here?
The inhibition was 9.69%.

For O=C(Nc1nc2cc(S(=O)(=O)NCCc3cccc(F)c3)ccc2n1CCCn1ccnc1)c1ccc(Cl)cc1, which inhibition is on record?
Its inhibition is 0.32%.

With Cc1cccc2nc(-c3ccc(-c4cccc(CN5CCN(CC6CCCN(C)C6)CC5)c4)s3)[nH]c12 (stereo not given) as the compound, how does the inhibition read?
The inhibition was -3.27%.

For CCN(CC1CCN(CC2(O)CCOCC2)CC1)c1cc(C)nc(Nc2ccc(Cl)cc2)n1, which inhibition is on record?
Its inhibition is 0.27%.

For Nc1nc(N)c2c(ccc3c2ccn3CCCCO)n1, which inhibition is on record?
Its inhibition is 7.01%.

For O=C(Nc1ccc(Cl)cc1)Nc1cccc(CCNCc2ccccc2)c1, which inhibition is on record?
Its inhibition is 0.57%.

How did the inhibition turn out when Cc1c(Cc2ccccc2Cl)cnc2nc(N)nc(N)c12 was run?
Its inhibition is 37.5%.

With N=C(NCCc1ccc(Cl)cc1)c1ccc(Cl)c(Cl)c1 as the compound, how does the inhibition read?
The inhibition was 2.64%.

Which inhibition does the source give for CCCCCC(C)C(C)c1cc(OC(N)=O)c2c(c1)OC(C)(C)C=C2c1ccncc1 (stereo not given) here?
The inhibition was -1.09%.

How did the inhibition turn out when O=C1OC2(CN1CC1CCN(Cc3ccc(O)cc3Cl)C1)c1ccccc1-c1ccccc12 (stereo not given) was run?
Its inhibition is -2.55%.

For C=CCOC(=O)N1CCC(CNCc2cccc(-c3ccc(-c4nc5cccc(C)c5[nH]4)s3)c2)C1 (stereo not given), which inhibition is on record?
Its inhibition is -0.37%.

How did the inhibition turn out when Cc1cc(N)c2cc(NC(=O)CCC(=O)Nc3ccc4nc(C)cc(N)c4c3)ccc2n1 was run?
The inhibition was 6.01%.

For CC(C)CN1C(=O)C(c2ccc(F)c(F)c2)=C(O)C1c1ccccc1 (stereo not given), which inhibition is on record?
The inhibition was 4.04%.

For COc1ccc2ncc(F)c(CCN3CCC(NCc4cc(F)c5c(c4)OCCO5)CC3)c2n1, which inhibition is on record?
Its inhibition is 20.5%.

Which inhibition does the source give for CN1C(C)(C)CC(NC(=O)c2ccc(-c3nc4cc(Cl)c(Cl)cc4[nH]3)cc2)CC1(C)C here?
The inhibition was 2.2%.

With CS(=O)(=O)NCCCNCc1cccc(-c2ccc(-c3nc4cc(C(F)(F)F)ccc4[nH]3)s2)c1 as the compound, how does the inhibition read?
Its inhibition is 2.21%.

CC(C)CN(c1nc(C(=O)NNC(=O)[C@H](CC2CC2)NC(=O)c2cc3cc(OCCN4CCCCC4)ccc3o2)cs1)C1CC1 was tested. Which inhibition did it give?
The inhibition was 0.58%.

Which inhibition does the source give for N=C(Nc1nc(-c2ccccn2)cc2ccccc12)c1cccc(Cl)c1 here?
The inhibition was 48.7%.

CS(=O)(=O)CCNCc1nc(-c2ccc3c(Nc4ccc(Oc5ccccn5)cc4)ccnc3c2)cs1 was tested. Which inhibition did it give?
Its inhibition is 4.96%.

How did the inhibition turn out when C/C=C/COc1ccc(-c2c(C)[nH]c(C)c(Cl)c2=O)cc1 was run?
Its inhibition is 6.53%.

How did the inhibition turn out when COc1ccc(CC(Cc2ccc(OC)cc2)NCC(O)c2cccc(Cl)c2)cc1 (stereo not given) was run?
The inhibition was 0.72%.

Which inhibition does the source give for Cc1cccc2nc(-c3ccc(-c4cccc(NC(=O)c5cncn5C)c4)cc3)[nH]c12 here?
Its inhibition is 5.37%.

How did the inhibition turn out when O=C(Nc1ccc(Cn2ncc(N3CCCNCC3)c(Cl)c2=O)cc1)Nc1cc(Cl)cc(Cl)c1 was run?
The inhibition was 3.38%.

How did the inhibition turn out when CCN(CC)CCNC(=O)c1ccc(NC(=O)c2cn(-c3ccccc3)nc2-c2cccs2)cc1 was run?
Its inhibition is 4.01%.

With Cc1ccc(Nc2nc3cc(N(C)c4ccnc(Nc5cccc(CCS(C)(=O)=O)c5)n4)ccc3n2C)cc1 as the compound, how does the inhibition read?
The inhibition was 7.25%.

CS(=O)(=O)Cc1ccc(Nc2nccc(NC3CCN(c4nccc(C(F)(F)F)n4)CC3)n2)cc1 was tested. Which inhibition did it give?
The inhibition was 1.41%.

For CCN(CC)CC(O)c1cc(-c2ccc(OC)cc2)nc2cc(Cl)ccc12 (stereo not given), which inhibition is on record?
The inhibition was 5.08%.

N#Cc1ccc(-c2ccc(C(=O)NCCCCN3CCC(c4cc(Br)c5c(c4OCC(N)=O)CCCC5)CC3)cc2)cc1 was tested. Which inhibition did it give?
Its inhibition is 1.24%.

With CCc1cn2c3c(cc(C(=O)N[C@@H](Cc4ccccc4)[C@H](O)CNCCOC)cc13)N(C)S(=O)(=O)CC2 as the compound, how does the inhibition read?
The inhibition was 2.43%.

With O=C(Nc1ccc(-c2ccc(-c3nc4ccccc4[nH]3)s2)cc1)Nc1ccc(Cl)c(Cl)c1 as the compound, how does the inhibition read?
The inhibition was 8.71%.

How did the inhibition turn out when CCCc1cc(OC)c(CC2c3cc(O)c(Cl)cc3CCN2C)cc1OC (stereo not given) was run?
Its inhibition is 7.17%.

With CC(=O)Nc1cccc(C(=O)Nc2ccc(-c3cccc(-c4nc5cccc(C)c5[nH]4)c3)cc2)c1 as the compound, how does the inhibition read?
The inhibition was 1.78%.

With O=C(/C=C/c1ccc(Cl)c(Cl)c1)NCCCCCN1CCC(NC(=O)Nc2cccc(Cl)c2F)CC1 as the compound, how does the inhibition read?
The inhibition was -0.65%.

Which inhibition does the source give for OCC(CO)(CO)NCc1ccc2c3c(cccc13)-c1ccccc1-2 here?
The inhibition was 14.8%.

COc1cccc(CCc2nc3c(N4CCC(Cc5ccccc5)CC4)cccc3n2CC2CNCCO2)c1 (stereo not given) was tested. Which inhibition did it give?
Its inhibition is 9.47%.

COc1ccc2nccc(NCC3(O)CCN(CC(O)c4ccc5c(c4)NC(=O)CS5)CC3)c2n1 (stereo not given) was tested. Which inhibition did it give?
The inhibition was 2.49%.

With CN(c1ccc(NC(=O)Nc2cc(C(C)(C)C)on2)cc1)c1ccnc(NCCOC(=O)Nc2cc(C(C)(C)C)on2)n1 as the compound, how does the inhibition read?
Its inhibition is 7.48%.

These compounds were tested against Glucose transporter (Leishmania mexicana) (UniProt O61059) (assay: ST_JUDE_LEISH: Cytotoxicity at 2uM final concentration against transgenic Leishmania Mexicana promastigotes LmGT2 that are glucose transport deficient and complemented with the L. Mexicana glucose transporter 2. Activity is measured by DNA content using SYBR green in vitro).
Assay type: functional

O=C(Nc1cccc(CN2CCCN(Cc3cccc(Cl)c3)CC2)c1)c1ccc(Br)cc1 was tested. Which inhibition did it give?
Its inhibition is 9.96%.

COc1cc2nc(N3CCC(CNC(=O)c4ccc(-c5ccc(Cl)cc5)cc4)CC3)nc(N)c2cc1OC was tested. Which inhibition did it give?
Its inhibition is 9.81%.

Which inhibition does the source give for O=C(NCc1cccc(C(F)(F)F)c1)c1ccc(-c2nc3cc(F)c(F)cc3[nH]2)cc1 here?
Its inhibition is 4.61%.

CCOC(=O)N1CCN(CCCCNc2c3ccc(Cl)cc3nc3ccc(OC)cc23)CC1 was tested. Which inhibition did it give?
Its inhibition is 7.38%.

With O=C(Nc1nc2cc(S(=O)(=O)NCCc3cccc(F)c3)ccc2n1CCCn1ccnc1)c1ccc(Cl)cc1 as the compound, how does the inhibition read?
Its inhibition is 4.97%.

How did the inhibition turn out when Cc1cccc2nc(-c3ccc(-c4cccc(CN5CCN(CC6CCCN(C)C6)CC5)c4)s3)[nH]c12 (stereo not given) was run?
The inhibition was 0.69%.

How did the inhibition turn out when CCN(CC1CCN(CC2(O)CCOCC2)CC1)c1cc(C)nc(Nc2ccc(Cl)cc2)n1 was run?
Its inhibition is -0.02%.

For Nc1nc(N)c2c(ccc3c2ccn3CCCCO)n1, which inhibition is on record?
The inhibition was 6.28%.

Which inhibition does the source give for O=C(Nc1ccc(Cl)cc1)Nc1cccc(CCNCc2ccccc2)c1 here?
Its inhibition is 1.38%.

Cc1c(Cc2ccccc2Cl)cnc2nc(N)nc(N)c12 was tested. Which inhibition did it give?
Its inhibition is 24.1%.

How did the inhibition turn out when N=C(NCCc1ccc(Cl)cc1)c1ccc(Cl)c(Cl)c1 was run?
Its inhibition is 1.15%.

How did the inhibition turn out when CCCCCC(C)C(C)c1cc(OC(N)=O)c2c(c1)OC(C)(C)C=C2c1ccncc1 (stereo not given) was run?
The inhibition was -1.38%.

O=C1OC2(CN1CC1CCN(Cc3ccc(O)cc3Cl)C1)c1ccccc1-c1ccccc12 (stereo not given) was tested. Which inhibition did it give?
The inhibition was 2.67%.

For C=CCOC(=O)N1CCC(CNCc2cccc(-c3ccc(-c4nc5cccc(C)c5[nH]4)s3)c2)C1 (stereo not given), which inhibition is on record?
The inhibition was -0.89%.

How did the inhibition turn out when Cc1cc(N)c2cc(NC(=O)CCC(=O)Nc3ccc4nc(C)cc(N)c4c3)ccc2n1 was run?
Its inhibition is 8.34%.

How did the inhibition turn out when CC(C)CN1C(=O)C(c2ccc(F)c(F)c2)=C(O)C1c1ccccc1 (stereo not given) was run?
The inhibition was -7.87%.

COc1ccc2ncc(F)c(CCN3CCC(NCc4cc(F)c5c(c4)OCCO5)CC3)c2n1 was tested. Which inhibition did it give?
Its inhibition is 17.9%.

For CN1C(C)(C)CC(NC(=O)c2ccc(-c3nc4cc(Cl)c(Cl)cc4[nH]3)cc2)CC1(C)C, which inhibition is on record?
The inhibition was 2.38%.

Which inhibition does the source give for CS(=O)(=O)NCCCNCc1cccc(-c2ccc(-c3nc4cc(C(F)(F)F)ccc4[nH]3)s2)c1 here?
The inhibition was 1.74%.

With CC(C)CN(c1nc(C(=O)NNC(=O)[C@H](CC2CC2)NC(=O)c2cc3cc(OCCN4CCCCC4)ccc3o2)cs1)C1CC1 as the compound, how does the inhibition read?
The inhibition was 0.46%.

With N=C(Nc1nc(-c2ccccn2)cc2ccccc12)c1cccc(Cl)c1 as the compound, how does the inhibition read?
The inhibition was 18.1%.

Which inhibition does the source give for CS(=O)(=O)CCNCc1nc(-c2ccc3c(Nc4ccc(Oc5ccccn5)cc4)ccnc3c2)cs1 here?
The inhibition was 2.64%.

Which inhibition does the source give for C/C=C/COc1ccc(-c2c(C)[nH]c(C)c(Cl)c2=O)cc1 here?
Its inhibition is 4.16%.

Which inhibition does the source give for COc1ccc(CC(Cc2ccc(OC)cc2)NCC(O)c2cccc(Cl)c2)cc1 (stereo not given) here?
The inhibition was 1.6%.

How did the inhibition turn out when Cc1cccc2nc(-c3ccc(-c4cccc(NC(=O)c5cncn5C)c4)cc3)[nH]c12 was run?
Its inhibition is 5.41%.

How did the inhibition turn out when O=C(Nc1ccc(Cn2ncc(N3CCCNCC3)c(Cl)c2=O)cc1)Nc1cc(Cl)cc(Cl)c1 was run?
Its inhibition is 0.75%.

CCN(CC)CCNC(=O)c1ccc(NC(=O)c2cn(-c3ccccc3)nc2-c2cccs2)cc1 was tested. Which inhibition did it give?
Its inhibition is 6.19%.

Cc1ccc(Nc2nc3cc(N(C)c4ccnc(Nc5cccc(CCS(C)(=O)=O)c5)n4)ccc3n2C)cc1 was tested. Which inhibition did it give?
The inhibition was 3.82%.

How did the inhibition turn out when CS(=O)(=O)Cc1ccc(Nc2nccc(NC3CCN(c4nccc(C(F)(F)F)n4)CC3)n2)cc1 was run?
Its inhibition is -2.6%.

With CCN(CC)CC(O)c1cc(-c2ccc(OC)cc2)nc2cc(Cl)ccc12 (stereo not given) as the compound, how does the inhibition read?
The inhibition was 7.55%.

Which inhibition does the source give for N#Cc1ccc(-c2ccc(C(=O)NCCCCN3CCC(c4cc(Br)c5c(c4OCC(N)=O)CCCC5)CC3)cc2)cc1 here?
The inhibition was -0.04%.

For CCc1cn2c3c(cc(C(=O)N[C@@H](Cc4ccccc4)[C@H](O)CNCCOC)cc13)N(C)S(=O)(=O)CC2, which inhibition is on record?
The inhibition was 3.91%.

For O=C(Nc1ccc(-c2ccc(-c3nc4ccccc4[nH]3)s2)cc1)Nc1ccc(Cl)c(Cl)c1, which inhibition is on record?
Its inhibition is 11.2%.

CCCc1cc(OC)c(CC2c3cc(O)c(Cl)cc3CCN2C)cc1OC (stereo not given) was tested. Which inhibition did it give?
The inhibition was 14.9%.

CC(=O)Nc1cccc(C(=O)Nc2ccc(-c3cccc(-c4nc5cccc(C)c5[nH]4)c3)cc2)c1 was tested. Which inhibition did it give?
Its inhibition is 0.36%.

O=C(/C=C/c1ccc(Cl)c(Cl)c1)NCCCCCN1CCC(NC(=O)Nc2cccc(Cl)c2F)CC1 was tested. Which inhibition did it give?
The inhibition was -9.82%.

How did the inhibition turn out when OCC(CO)(CO)NCc1ccc2c3c(cccc13)-c1ccccc1-2 was run?
The inhibition was 8.44%.

COc1cccc(CCc2nc3c(N4CCC(Cc5ccccc5)CC4)cccc3n2CC2CNCCO2)c1 (stereo not given) was tested. Which inhibition did it give?
The inhibition was 8.5%.

For COc1ccc2nccc(NCC3(O)CCN(CC(O)c4ccc5c(c4)NC(=O)CS5)CC3)c2n1 (stereo not given), which inhibition is on record?
Its inhibition is 2.58%.

CN(c1ccc(NC(=O)Nc2cc(C(C)(C)C)on2)cc1)c1ccnc(NCCOC(=O)Nc2cc(C(C)(C)C)on2)n1 was tested. Which inhibition did it give?
Its inhibition is 11.5%.
